Experimental findings from PubChem BioAssay (EPA / NIEHS) are described below.

Active and inactive are the calls of the source. How the source made its calls: active means hit-call score of the fitted dose curve at least 0.9, where 1 is the maximum; inactive means score below 0.9.

This experiment can be described thus: CCTE_Shafer_MEA_dev_burst_rate: CCTE's Neural Network Formation Assay for Burst Rate, Shafer Lab (AID 2284042). As for the experimental part: CCTE_Shafer_MEA_dev assay is conducted using Axion Biosystems 48 well microelectrode array (MEA) plates and Maestro recording system. Each well of the MEA plate contains a grid of 16 microelectrodes embedded in the culture surface. Electrically active cells, such as neurons, can be cultured over the electrodes, and electrical activity in these cells can be recorded extracellularly. The spontaneous firing of neurons is captured from each electrode on a microsecond timescale providing both temporally and spatially precise data. […] The CCTE_Shafer_MEA_dev assay uses primary cultures of rat cortical neurons. Recordings are made on days post-plating 5, 7, 9 and 12. As these cultures mature over time, neural networks develop functional activity and form cohesive networks in which electrical activity can be highly coordinated. CCTE_Shafer_MEA_dev_burst_rate is 1 of 19 assay components of the CCTE_Shafer_MEA_dev assay. It measures the frequency of single-electrode bursts (temporally-clustered groups of action potential firing) as the total number of bursts divided by the length of the recording in a microelectrode array (MEA) using Axion Biosystems Maestro 768 channel amplifier with the AxIS adaptive spike detector. The mean bursting rate is averaged across the active electrodes to report a well-mean value. To collapse across multiple recordings made on days post-plating 5, 7, 9 and 12, the trapezoidal area-under-the-curve of the component is calculated.Data from the assay component CCTE_Shafer_MEA_dev_burst_rate was analyzed into 1 assay endpoint. This assay endpoint, CCTE_Shafer_MEA_dev_burst_rate, was analyzed in the negative analysis fitting direction relative to DMSO as the negative control and baseline of activity. Using a type of functional reporter, gain or loss-of-signal activity can be used to understand electrical activity.
On the day prior to culture, each well was coated thoroughly with 150 uL of 0.05% polyethyleneimine (PEI, Sigma Cat P3143) in 50 mM HEPES (Sigma Cat H7523) at a pH of 8. The plate was incubated at 37C for one hour. PEI was rinsed out with 500 uL of sterile water three times. Plates were stored at 4C until the day of culture. This culture was plated at a seeding density of 1.5 x 10^5 cells/well on a 48-well MEA plate, prepared as described above. Cells were administered via a 25 uL media/laminin ([…]; Sigma Cat L2020-1MG) drop directly onto the microelectrode array, as adding the cells with the laminin results in better attachment than pre-coating with laminin. After 2 hours, an additional 475 uL of cortical media was added and the cells returned to the incubator. Exposure starts at day 0 of plating and is continued over twelve days of network development until the experiment is terminated. Cells are fed with fresh medium on DIV 5 and 9, following the recordings on those days. The entire volume of media in the well is exchanged and any vehicle or compound treatment is renewed. Complete details are found in OP-NHEERL/ISTD/SBB/TJS/2015-03-r0 (available on request, email shafer.tim@epa.gov). Measurement of the electrical activity is non-invasive, and recordings can be made from the same plate over multiple different days of the culture. In cortical neurons, this allows for the measurement of extracellular action potentials over the period during which networks form in the MEA plate.
On to `O=C(CC(=O)C(F)(F)C(F)(F)C(F)(F)F)c1cccs1`, for which the result was inactive.
`CN(CCO)S(=O)(=O)C(F)(F)C(F)(F)C(F)(F)C(F)(F)C(F)(F)C(F)(F)C(F)(F)C(F)(F)F`: the compound was classed as inactive.
In the case of `C=CC(F)(F)C(F)(F)C(F)(F)C(F)(F)F`, the compound was called inactive.
With `O=C(OC(=O)C(F)(F)C(F)(F)F)C(F)(F)C(F)(F)F`, the compound was classed as inactive.
Regarding `O=C(O)CCC(F)(F)C(F)(F)C(F)(F)C(F)(F)C(F)(F)F`, the call was inactive.
With `O=C(F)C(F)(F)C(F)(F)C(F)(F)C(=O)F`, the result was inactive.
On to `CC(C)c1c(C(=O)Nc2ccccc2)c(-c2ccccc2)c(-c2ccc(F)cc2)n1CC[C@@H](O)C[C@@H](O)CC(=O)O`, for which the AC50 was 8.94 nM (active).
Take `COC(=O)C(F)(F)C(F)(F)C(F)(F)F`: the call was inactive.
As to `O=C1NS(=O)(=O)c2ccccc21`, the compound was classed as inactive.
`CN(Cc1cnc2nc(N)nc(N)c2n1)c1ccc(C(=O)N[C@@H](CCC(=O)O)C(=O)O)cc1`: the AC50 is 36.5 nM (active).
For the compound `Nc1ccn([C@@H]2O[C@H](CO)[C@@H](O)C2O)c(=O)n1` (stereo partly specified), the AC50 was 314 nM (active).
As to `O=C(F)C(F)(F)C(F)(F)C(F)(F)C(F)F`, the compound was called inactive.
Take `O=CC(F)(F)C(F)(F)C(F)(F)C(F)F`: the call was inactive.
Regarding `CN(C)CCOC(c1ccccc1)c1ccccc1`, the outcome was inactive.
With `O=C(C=C(O)C(F)(F)F)C(F)(F)F`, the result was inactive.
Take `O=CC(F)(F)C(F)(F)C(F)(F)F`: the call was inactive.
Take `O=C(O)C(F)(F)OC(F)(F)C(F)(F)OC(F)(F)C(F)(F)OC(F)(F)C(F)(F)C(F)(F)C(F)(F)F`: the result was inactive.
For the compound `O=P(O)(O)CCC(F)(F)C(F)(F)C(F)(F)C(F)(F)C(F)(F)C(F)(F)C(F)(F)C(F)(F)F`, the compound was called inactive.
The same measure, in the same setting: with `COC(=O)C(F)(F)C(F)(F)C(F)(F)C(F)(F)C(F)(F)F` the entry was “inactive”; with `FCOC(C(F)(F)F)C(F)(F)F`, “inactive”; with `NC(C(F)(F)F)C(F)(F)F`, “inactive”.
Turning to `FC(F)=C(F)C(F)(F)C(F)(F)C(F)(F)C(F)F`, the result was inactive.
For `CC(=O)Nc1ccc(O)cc1`, the compound was classed as inactive.
On the same count and under the same terms, with `O=P(O)(O)CCC(F)(F)C(F)(F)C(F)(F)C(F)(F)C(F)(F)C(F)(F)F` the entry was “inactive”.
For the compound `O=C(CCCN1CCC(O)(c2ccc(Cl)cc2)CC1)c1ccc(F)cc1`, the AC50 was 531 nM (active).
With `OCC(F)(F)C(F)(F)C(F)(F)C(F)(F)C(F)(F)C(F)(F)C(F)(F)C(F)(F)C(F)(F)C(F)(F)C(F)(F)F`, the outcome was inactive.
